Many of the other results were omitted from the sample, so hits are more common in it than they were.
IMPase cell inh: qHTS Assay for Identifying the Cell-Membrane Permeable IMPase Inhibitors. 120,000 tested, under 10 active. Inositol monophosphatase 1 (Rattus norvegicus), P97697. inhibition (IP1 accumulation), % at 46.1 µM. CHO-M1 cells, IP1 accumulation, HTRF TR-FRET ratio. AID 901, 2007; active means well fitted curve in the direction sought with a large enough effect in the signal ratio, not every such curve was filed as active; inconclusive means small, poorly fitted or top-dose-only effect, or a change in a side signal; inactive means no such curve, though single readings can be large or run the other way; the % refers to the signal ratio;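 further: cells stimulated with carbachol in lithium chloride buffer; plate controls were DMSO basal wells for no effect and reference inhibitor wells for full effect; higher means more IMPase inhibition seen as more IP1 and lower FRET ratio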
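Seeded CHO-M1 cells were dosed with compound at up to 46 uM, stimulated with carbachol for 30 min, then lysed in IP-One detection reagents. Higher IP1 lowers the TR-FRET signal.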
PNC inhibitor: High Content Assay for Compounds that inhibit the Assembly of the Perinucleolar Compartment; 3.1% of 140,000 active; activity change (PNC), negative = inhibition, % at 10 µM; PC3M PTB-GFP, PNC prevalence imaging, 16 h; active compounds read low;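 active means readout at or below -70, meaning at least 70% loss of cells showing the perinucleolar compartment, a nuclear body marking cancer cells; inconclusive means readout between -30 and a set limit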;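 further: plate controls were DMSO wells for no effect and camptothecin positive control wells for full effect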
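Compounds are pinned in duplicate onto adhered PC3M cells stably expressing GFP-tagged PTB and incubated 16 h at 37 C. Cells are then fixed, nuclei stained with Hoechst, and PNC-positive cells counted.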
15-hLO-2 inh: qHTS Assay for Inhibitors of 15-hLO-2 (15-human lipoxygenase 2); AID 881, 2007; 0.56% of 110,000 active; purified 15hLO-2, xylenol orange hydroperoxide absorbance; Polyunsaturated fatty acid lipoxygenase ALOX15B (Homo sapiens), O15296; Potency, µM (series often up to 57.1 µM), inactives show at the highest dose activity change, negative = inhibition, usual class: inhibitors; further: potency means the concentration at half of the fitted maximal effect; nearly all actives have a fitted effect of over 60% in size
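Read-out: hydroperoxide product oxidises ferrous iron, measured as xylenol orange complex via the 573-to-405 nm absorbance ratio after 30 min. Reaction: 50 nM enzyme, 15 min compound preincubation, 45 uM arachidonic acid, 90 min RT, Hepes pH 7.5 with Triton X-100.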
IMPase Li cell: qHTS Assay for Identifying the Cell-Membrane Permeable IMPase Inhibitors: Potentiation with Lithium; CHO-M1 cells, IP1 TR-FRET (IP-One), carbachol + lithium; Potency, µM (titrated, usually from 59.4 µM), for inactives: at the top dose activity, negative = IMPase inhibition, actives largely listed as inhibitors; 0.35% of 210,000 active; AID 1457, 2008;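 further: IP1 builds up when IMPase is blocked and the TR-FRET signal falls; potency means the concentration at half of the fitted maximal effect; plate controls were basal vehicle for no effect and high inhibitor control for full effect; nearly all actives have a fitted effect of over 50% in size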
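Lithium-sensitised IP1 accumulation assay; M1-expressing CHO cells treated 30 min at 37C with compound. Competitive antibody detection by time-resolved FRET followed a 10 min room-temperature lysis step.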
ALOX12 inhib: qHTS Assay for Inhibitors of 12-hLO (12-human lipoxygenase) | Polyunsaturated fatty acid lipoxygenase ALOX12 (Homo sapiens), P18054 | purified 12-hLO, xylenol orange hydroperoxide absorbance | Potency, µM (top dose mostly 57.1 µM), for inactives: at the top dose activity change, negative = inhibition, hits mostly inhibitors | 0.12% of 150,000 active | AID 1452, 2008; further: potency means the concentration at half of the fitted maximal effect; nearly all actives have a fitted effect of over 55% in size
Target sequence (P18054 whole entry, looked up): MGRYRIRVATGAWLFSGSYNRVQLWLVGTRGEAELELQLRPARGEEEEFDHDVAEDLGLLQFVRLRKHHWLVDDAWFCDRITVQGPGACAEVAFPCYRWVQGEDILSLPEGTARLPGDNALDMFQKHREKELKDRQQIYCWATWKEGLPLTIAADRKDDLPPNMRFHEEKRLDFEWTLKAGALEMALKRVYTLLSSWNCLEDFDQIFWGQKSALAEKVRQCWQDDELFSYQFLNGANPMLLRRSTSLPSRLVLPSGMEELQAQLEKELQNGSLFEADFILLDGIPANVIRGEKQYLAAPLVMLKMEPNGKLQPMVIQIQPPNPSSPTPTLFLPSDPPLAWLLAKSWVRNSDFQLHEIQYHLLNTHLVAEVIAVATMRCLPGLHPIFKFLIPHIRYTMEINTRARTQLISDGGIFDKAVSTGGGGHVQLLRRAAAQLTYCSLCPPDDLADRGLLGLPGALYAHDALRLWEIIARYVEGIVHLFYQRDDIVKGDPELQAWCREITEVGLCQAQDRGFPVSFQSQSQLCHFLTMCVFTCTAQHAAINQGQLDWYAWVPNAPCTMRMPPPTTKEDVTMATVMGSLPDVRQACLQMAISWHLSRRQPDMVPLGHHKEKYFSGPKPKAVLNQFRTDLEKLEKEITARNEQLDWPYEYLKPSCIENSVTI
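Purified human 12hLO (150 nM), preincubated 15 min with compound, then 40 uM arachidonic acid for 30 min, room temperature, Hepes pH 7.0 with 0.01% Triton X-100. Hydroperoxide detected by ferrous iron/xylenol orange; 573/405 nm absorbance ratio gives reaction progress.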
* marks the source's active call; other numbers are inactive results; ? = inconclusive; nt = not tested or not shown; [ ] = another dose, or the depositor's remark. Unless noted, the call rests on the fitted dose curve; in most records, active means well fitted curve in the direction sought with a large enough effect; inconclusive means small, poorly fitted or top-dose-only effect, or another doubt; inactive means no such curve, though single readings can be large; an effect the other way counts as inactive or inconclusive. Unless noted, on the % scale 0 is the no-effect control and ±100 the full control effect.

SMILES	IMPase cell inh	PNC inhibitor	15-hLO-2 inh	IMPase Li cell	ALOX12 inhib
O=C(Nc1ccc(Nc2ccccc2)cc1)C(Cl)Cl	nt	-91*	nt	10%	-2%
Cc1cc2nc3[nH]c4c(Cl)cc(Cl)cc4c3nc2cc1C	nt	nt	-5%[11.4 µM]	-3%	1%[11.4 µM]
COCCNC(C(=O)Nc1ccc([N+](=O)[O-])cc1Br)c1ccccc1 (stereo not given)	nt	-7	nt	9%	-3%
c1nc2nc3c(c(N4CCOCC4)n2n1)CCCC3	-3	-107*	-4%	-13%[38.3 µM]	-2%
COC(=O)Nc1nc(-c2ccccc2)c(C(=O)c2ccccc2)s1	2	-98*	5%	24%[38.3 µM]	-3%
COc1ccc2cc(CN(CC3COCCO3)S(=O)(=O)c3ccc(Cl)cc3)c(=O)[nH]c2c1 (stereo not given)	8	29	-9%	7.1µM*	-3%
CCCOc1ccc(NC(=O)CC2C(=O)N(CC)C(=S)N2CCNC(C)=O)cc1 (stereo not given)	nt	-113*	nt	-4%	-1%
CN(C)c1ccc(-c2nnn(CC(=O)Nc3ccccc3N3CCOCC3)n2)cc1	2	3	9%	7%[38.3 µM]	-1%
Cc1cc(=O)oc2ccc(OCC(=O)NCc3ccco3)cc12	3	-16	2%	4%[38.3 µM]	11%
Cc1cc2nc(-c3ccc(SCC(=O)N4CCN(C(=O)c5ccco5)CC4)nc3)[nH]c2cc1C	-10	-28	45%	23%[38.3 µM]	15%
O=C(Oc1ccc(OC(=O)c2ccco2)c(S(=O)(=O)c2ccc(Br)cc2)c1)c1ccco1	7	-100*	-15%	14%[38.3 µM]	-3%
C#CCCCC(=O)Nc1ccccc1	nt	nt	10%	-10%	0%
O[C@@H](CNC[C@H](O)c1ccccc1)c1ccccc1	-1	-100*	nt	8%	2%
Cc1ccc(NC(=O)CCn2nc(-c3ccccc3)c3ccccc3c2=O)c(C)c1	9	nt	nt	nt	nt
COC(=O)CNC(=O)C(NC(=O)OCc1ccccc1)C(C)C (stereo not given)	nt	nt	nt	12%	nt
COc1cc(Cn2c(-c3nonc3N)nc3ccccc32)ccc1C	14	?	-2%	28%[38.3 µM]	-6%
CCOC(=O)CNC(=O)Cn1cnc2c(nnn2-c2ccc(F)cc2)c1=O	14	21	3%	-5%[38.3 µM]	-6%
CCCCCCCC[N+](CCCCCCCC)(CCCCCCCC)CCCCCCCC	nt	nt	32µM*	23%	?
O=C(Cn1cc(C(=O)c2ccco2)c2ccccc21)Nc1ccccc1C(F)(F)F	-7	nt	nt	nt	nt
CN(C)c1ncc2nc(-c3cccs3)c(=O)n(C3CC3)c2n1	nt	nt	-9%	7%	-5%
O=C(NCc1ccccc1)N[C@@H](Cc1ccccc1)C(=O)O	-9	?	0%	21%[38.3 µM]	-1%
O=C1c2ccccc2C(=O)N1c1cccc(-c2nc3ccccc3o2)c1	?	-89*	-11%	1%[38.3 µM]	1%
CC(=O)N(C(C)=O)c1c(C#N)c(C)n(-c2ccccc2)c1C(=O)c1ccccc1	8	-93*	1%	16%[38.3 µM]	-5%
C#CC[N+](C)(C)CCCCCCCCCC	16	?	nt	22%	-1%
CCn1c(-c2ccc(C(C)(C)C)cc2)n[nH]c1=S	2[1.84 µM]	-89*	5%[11.4 µM]	18%[38.3 µM]	-5%
SMILES	IMPase cell inh	PNC inhibitor	15-hLO-2 inh	IMPase Li cell	ALOX12 inhib
O=C(NCCN1CCOCC1)c1ccc(=O)oc1	-8	-127*	-2%	-5%[38.3 µM]	-12%
CNC(=O)c1sc(-c2ccccc2)nc1C	-5	-83*	2%	20%[38.3 µM]	-1%
COc1ccc(CCNC[C@H](O)c2ccc(O)cc2)cc1OC	8	nt	4%	nt	-1%
CCCCCn1c(=N)c(S(=O)(=O)c2ccccc2)cc2c(=O)n3ccccc3nc21	4	nt	nt	nt	nt
CN1CCN(c2ncc3nc(-c4ccccc4)c(=O)n(CCC#N)c3n2)CC1	nt	nt	6%	-6%	1%
O=C(Nc1nc(-c2ccc3ccccc3c2)cs1)C1CCN(S(=O)(=O)c2cccs2)CC1	nt	-87*	nt	-3%	4%
C=Cc1c(C)c2cc3[nH]c(cc4nc(cc5nc(cc1[nH]2)C(C)=C5CCC(=O)O)C(CCC(=O)O)=C4C)c(C)c3C=C	-2	nt	20µM*	2%	-27%
O=C1NCCN1C(=O)N(c1ccccc1)c1ccccc1	-4	-124*	11%	-10%[38.3 µM]	0%
CC(=O)NCCC(Cc1ccccc1)c1ccco1 (stereo not given)	1	-100*	nt	-3%	-2%
CS(=O)(=O)N1CCN(C(=O)c2ccc(-c3ccccc3)cc2)CC1	-3	-83*	-2%	23%[38.3 µM]	1%
Cc1ccccc1C(=O)NNC(=S)Nc1cccc(C(F)(F)F)c1	nt	-112*	nt	-5%	-4%
CCOC(=O)C(C)n1cnc2c1c(=O)[nH]c(=O)n2C (stereo not given)	2	-100*	nt	1%	-2%
O=C(Nc1ccccc1)Nc1cccc(C(F)(F)F)c1	nt	nt	nt	14%	nt
C/C(=N\NC(=O)c1ccncc1)C12CC3CC(CC(C3)C1)C2	nt	-118*	nt	-4%	-2%
Cn1cccc1/C=N/n1c(-c2ccc(C(C)(C)C)cc2)n[nH]c1=S	0	54	10µM*	4%[38.3 µM]	?
c1ccc2c(c1)[nH]c1c(N3CCOCC3)ncnc12	2	-119*	2%	1%	4%
CCOc1ccc(-c2nc(CSc3nnc(N)s3)cs2)cc1OC	1	-101*	-7%	29%[38.3 µM]	-1%
O=C(/C=C/c1c(F)cccc1Cl)Nc1ncccn1	nt	-10	nt	3%	-2%
CCOc1c(Br)cc(C2CC(=O)Nc3cc4c(cc32)OCO4)cc1OC (stereo not given)	6	nt	nt	nt	nt
CCOc1ccccc1N(CC(=O)Nc1ccc2c(c1)OCCO2)S(C)(=O)=O	-8	-125*	3%	6%[38.3 µM]	-6%
COc1ccc2c(c1)c1ncn(CCCN3CCOCC3)c(=O)c1n2C	-4	7	8%	4%[38.3 µM]	-4%
N=C1N=C(N)c2cc3ccccc3cc21	nt	nt	5%	-9%	0%
CC(=O)N1CCN(c2ccc(S(=O)(=O)NCCN(C(C)C)C(C)C)cc2[N+](=O)[O-])CC1	nt	-105*	nt	8%	-4%
Cc1cc(C)cc(NC(=O)Cn2cc(C(=O)C3CCCCC3)c3ccccc32)c1	3	nt	nt	nt	nt
NC(=O)NC(=O)[C@H]1CCCC[C@@H]1C(=O)O	nt	nt	-1%[11.4 µM]	6%	-3%[11.4 µM]
COC(=O)C(CC(C)C)NC(=O)CSc1nc(-c2ccccc2)c(C#N)c(=O)[nH]1 (stereo not given)	?	7	-7%	8.9µM*	-1%
CN1C(=O)N(C)C2=NNC=NC2(O)C1=O (stereo not given)	nt	nt	nt	-2%	nt
